# Results published in PubChem BioAssay.
# Calls of active or inactive are those of the source. Unless noted, how the calls were made is not given here.
# Columns and labels:
# [1] = tested on: XIP peptide (Xip251-270) binding; test: XIP fragment 251-270 binding compounds – biochemical, small-molecule microarray, fluorescence 635/667 nm, 0.1 µg/mL protein, primary screen (AID 1182); conditions: fluorescent protein binding, 635 nm, higher = more signal, called active from +8 up or from −8 down
# [2] = tested on: XIP peptide (Xip251-270); test: compounds binding XIP fragment 251-270 – biochemical, small-molecule microarray, fluorescence 635/667 nm, 0.5 µg/mL protein, primary screen (AID 1183); conditions: fluorescence 635 nm, higher = more signal
# [3] = blood-stage malaria parasite viability loss – strain 3D7, DAPI fluorescence, 100 nL, primary screen (AID 1184);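 further: parasites grown inside human red blood cells in medium with human serum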; conditions: P. falciparum 3D7 growth, 3 d, higher = more signal
# [4] = target: Homeobox protein Hox-A13 (Mus musculus) (UniProt Q62424); test: disruptors of Hoxa13 oligonucleotide interaction – biochemical, fluorescence polarization, labeled oligonucleotide, primary screen (AID 1185); conditions: Hoxa13:DNA binding, 15 min, higher = more signal, called active from +8 up or from −8 down
# [5] = blockers of DNA damage checkpoint Chk1 activation – imaging, HeLa, hydroxyurea, phospho-Chk1 antibody, percent positive cells, primary screen (AID 1186); conditions: hydroxyurea-induced phospho-Chk1 immunofluorescence imaging, higher = more signal
# [6] = blockers of DNA damage checkpoint Chk1 activation – imaging, HeLa, hydroxyurea, phospho-Chk1 nuclear intensity, primary screen (AID 1187); conditions: hydroxyurea-induced phospho-Chk1 immunofluorescence imaging, higher = more signal
# Sequence of Homeobox protein Hox-A13 (Mus musculus) (Q62424 whole entry, looked up): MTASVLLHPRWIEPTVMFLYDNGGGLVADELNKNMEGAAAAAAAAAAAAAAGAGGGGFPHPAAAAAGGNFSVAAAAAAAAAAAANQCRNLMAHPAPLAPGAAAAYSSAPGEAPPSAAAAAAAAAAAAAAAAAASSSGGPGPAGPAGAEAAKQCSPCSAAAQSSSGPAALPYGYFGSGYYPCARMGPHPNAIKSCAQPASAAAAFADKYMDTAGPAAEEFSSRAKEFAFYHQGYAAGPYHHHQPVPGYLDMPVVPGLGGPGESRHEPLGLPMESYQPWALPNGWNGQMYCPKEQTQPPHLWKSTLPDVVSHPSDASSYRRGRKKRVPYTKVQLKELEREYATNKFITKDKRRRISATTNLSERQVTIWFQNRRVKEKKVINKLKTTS
SMILES,composite z-score [1],composite z-score [2],z-score [3],z-score [4],z-score [5],z-score [6]
C=C(CCCC)/C(=C/C[C@@H](OC(C)=O)c1ccc(OCCO)cc1)c1cnc2ccccc2c1,0.591 (inactive),0.751,-3,-3.65 (inactive),-0.66 (inactive),-0.0832 (inactive)
COCCOC(=O)N1C(=O)[C@@]2(c3cc(C#CCC(C(=O)OC)C(=O)OC)ccc31)[C@H](c1ccccc1OCCO)N1[C@H](c3ccccc3)[C@H](c3ccccc3)OC(=O)[C@H]1[C@@H]2C(=O)NC[C@H](O)c1ccccc1,1.42 (inactive),0.705,-2.31,-1.77 (inactive),-0.0638 (inactive),-0.19 (inactive)
CCCCCN1CC=CC23O[C@@H]4C=CCCOC(=O)C4[C@H]2C(=O)N(CCCCCO)[C@@H]3C1=O (some centres not stated),0.382 (inactive),-0.0494,0.798,-4.21 (inactive),0.251 (inactive),0.408 (inactive)
COc1ccc(CCNC(=O)[C@@]2(C)c3ccccc3C(=O)N(C(C)C)[C@H]2c2ccc(CO)cc2)cc1,-0.15 (inactive),0.388,-0.57,-2.77 (inactive),0.0394 (inactive),-0.33 (inactive)
O=C(NCCN1CCOCC1)[C@@H]1c2ccccc2C(=O)N(C2CCCCC2)[C@H]1c1ccc(CO)cc1,-0.403 (inactive),0.0759,-1.23,-4.02 (inactive),-0.389 (inactive),-0.611 (inactive)
C=CC[C@]1(C(=O)NCc2ccccc2)N=C(c2ccc(OCCCO)cc2)O[C@H]1c1ccccc1N=[N+]=[N-],0.525 (inactive),0.699,-2.18,-1.87 (inactive),-0.22 (inactive),0.148 (inactive)
Cc1ccccc1C(O)C1C=CC2C(=O)N(c3ccccc3)C(=O)C2N1Nc1ccc(C(C)C)cc1 (configuration not stated),0.167 (inactive),0.599,-0.739,-1.77 (inactive),0.524 (inactive),0.118 (inactive)
CCCC[C@H]1OB(O)C[C@H]2C1=C(COC)C[C@H]1C(=O)N(C)C(=O)[C@H]12,-0.267 (inactive),-0.0711,1.5,-9 (active),0.534 (inactive),0.312 (inactive)
CN(C)CCCC[C@@H]1NC(=O)[C@H]2C[C@@H](C(=O)NCCCCCCN)[C@@H](c3ccc(O)cc3)N2C1=O,1.38 (inactive),0.785,-0.135,-1.16 (inactive),0.323 (inactive),0.362 (inactive)
O=C1O[C@H](c2ccccc2)[C@H](c2ccccc2)N2[C@H]1[C@@H](C(=O)N1CCCCCCC1)[C@]1(C(=O)Nc3ccc(C#CC4=CCCCC4)cc31)[C@H]2c1ccc(OCCO)cc1,2.27 (inactive),0.77,-2.33,-15.4 (active),0.606 (inactive),1.04 (inactive)
COCCOC(=O)N1C(=O)[C@@]2(c3cc(C#CCCO)ccc31)[C@H](C(=O)N1CCCCCCC1)[C@H]1C(=O)O[C@H](c3ccccc3)[C@H](c3ccccc3)N1[C@@H]2c1ccc(OCCO)cc1,1.29 (inactive),0.666,-1.5,-11 (active),-0.201 (inactive),0.0919 (inactive)
C=C(COC)/C(=C/C[C@@H](OC(C)=O)c1ccc(OCCO)cc1)c1cnc2ccccc2c1,-0.263 (inactive),0.554,-3.23,-6.01 (inactive),0.136 (inactive),-0.201 (inactive)
